# Measured values as given in PubChem BioAssay AID360 (National Center for Advancing Translational Sciences (NCATS), 2006).
# Out of some 48,000 compounds screened, about 550 (1.1%) were called active. About 4% were inconclusive and are not listed. Only a selection was taken, and actives are over-represented in it overall. Values without a mark were called inactive. Rule as the data show it: active = potency below about 15 µM; inconclusive = mostly about 16 µM to 33 µM; inactive = weaker than that.
# Target: Lysosomal acid glucosylceramidase (Homo sapiens) (UniProt P04062)
# Test: Glucocerebrosidase;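 also: the screen sought inhibitors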
# Conditions: purified enzyme, resorufin glucoside fluorescence (screen aimed at inhibitors), 20 min
# Summary of the method: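 Compounds titrated against 0.2 nM normal enzyme, 30 uM resorufin beta-D-glucopyranoside substrate, citrate/phosphate buffer with taurocholate and tween-20, pH 5.9. Reaction ran 20 min at room temperature; fluorescence (Ex 548/Em 600) gave AC50.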
# Potency is read from the fitted curve at half-maximal effect.
# Sequence of Lysosomal acid glucosylceramidase (Homo sapiens) (P04062 whole entry, looked up): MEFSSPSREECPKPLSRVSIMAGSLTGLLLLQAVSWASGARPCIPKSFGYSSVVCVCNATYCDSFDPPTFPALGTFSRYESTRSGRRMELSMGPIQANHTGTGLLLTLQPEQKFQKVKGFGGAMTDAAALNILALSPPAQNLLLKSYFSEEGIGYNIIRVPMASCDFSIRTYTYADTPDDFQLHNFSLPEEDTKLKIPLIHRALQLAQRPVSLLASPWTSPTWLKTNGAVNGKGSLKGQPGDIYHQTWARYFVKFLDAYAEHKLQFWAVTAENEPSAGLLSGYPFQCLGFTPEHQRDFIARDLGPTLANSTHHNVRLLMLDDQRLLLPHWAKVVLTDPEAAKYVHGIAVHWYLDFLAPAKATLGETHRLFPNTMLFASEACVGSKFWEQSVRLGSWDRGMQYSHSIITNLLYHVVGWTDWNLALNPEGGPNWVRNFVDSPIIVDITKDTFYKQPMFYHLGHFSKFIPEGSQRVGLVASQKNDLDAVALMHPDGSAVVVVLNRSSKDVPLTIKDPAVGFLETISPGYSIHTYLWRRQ
row,Structure (SMILES),Potency
1,O=C(CN1CCN(c2nc(-c3ccccc3)cs2)CC1)NCc1ccc2c(c1)OCO2,> 76.9 µM
2,CC(=O)N1CSCC1C(=O)O (centres undefined),> 76.9 µM
3,CN1CCC2(CC1)NC(=O)NC2=O,> 76.9 µM
4,CC(C)NS(=O)(=O)c1ccc(CCC(=O)N2CCOCC2)cc1,> 76.9 µM
5,CCOC(=O)c1c(C)[nH]c(C)c1C(=O)CSc1nc(N)cc(N)n1,> 76.9 µM
6,Cc1ccc(S(=O)(=O)NCc2csc(C)n2)c(C)c1,> 76.9 µM
7,COC(=O)C(CC(=O)Nc1cc(C)ccc1C)Nc1ccccc1OC (centres undefined),> 76.9 µM
8,Cc1ccc(OCC(=O)Nc2ccc(-c3nc4ncccc4o3)cc2)cc1,> 76.9 µM
9,O=C1N(Cc2ccc3c(c2)OCO3)c2ccccc2C1(O)c1c[nH]c2ccccc12 (centres undefined),> 76.9 µM
10,CC1(C)Oc2ccc(C(=O)N3CCOCC3)cc2N(CC(=O)Nc2ccccc2)C1=O,> 76.9 µM
11,CCn1c(COc2ccccc2)nnc1SCC(=O)Nc1ccc2c(c1)OCCO2,> 76.9 µM
12,Cc1cc(C)nc(NC(=O)Nc2ccccc2C(F)(F)F)n1,> 76.9 µM
13,CCCC(=O)Nc1ccc2c(c1)nc1n2CCSC1,> 76.9 µM
14,COc1cccc(C2/C(=C(/O)c3ccncc3)C(=O)C(=O)N2CCCN(C)C)c1 (centres undefined),> 76.9 µM
15,Cc1ccccc1OCC(=O)Nc1ccc(N2CCN(C(=O)C(C)C)CC2)c(Cl)c1,2.17 µM (active)
16,CCn1c(SCC(=O)c2ccc(Cl)s2)nnc1-c1cccs1,> 76.9 µM
17,CCOc1cc(N2CCOCC2)c(OCC)cc1NC(=O)COc1cccc2cccnc12,> 76.9 µM
18,COc1ccc(-n2nnnc2SCC(=O)c2ccc(OC)c(OC)c2)cc1,> 76.9 µM
19,COc1ccc(S(=O)(=O)N2CCN(c3ncnc4c(-c5ccccc5)nsc34)CC2)cc1,> 76.9 µM
20,Cc1cc(C)c2nc(N3CCCC3)c(C#N)cc2c1,> 76.9 µM

row,Structure (SMILES),Potency
1,Cc1nc(SCC(=O)Nc2cc(C)on2)c2c3c(sc2n1)CCCC3,15.3 µM (active)
2,Cc1ccc(C)c(NS(=O)(=O)c2cc(Br)cnc2N)c1,15.2 µM (active)
3,CNC(=O)c1nnn(-c2ccccc2)c1C(=O)NC,> 76.9 µM
4,CCc1c(C)nc(N)n2c(SCC(=O)N3CCN(c4ccccc4)CC3)nnc12,> 76.9 µM
5,O=C(c1ccccc1-c1ccccc1)N1CCOCC1,> 76.9 µM
6,O=C(O)CCC(=O)N(Cc1cccs1)Cc1cccs1,> 76.9 µM
7,COc1ccc(Cl)cc1NC(=O)C1CC(=O)N(c2ccc(F)cc2)C1 (centres undefined),> 76.9 µM
8,Cc1noc(C)c1C(=O)NC(C)c1ccc2c(c1)OCO2 (centres undefined),> 76.9 µM
9,COC(=O)c1cc(NC(=O)CN2CCC(C(N)=O)(N3CCCCC3)CC2)cc(C(=O)OC)c1,> 76.9 µM
10,O=C(NCc1cn2ccsc2n1)Nc1ccc(Cl)cc1,> 76.9 µM
11,CCCC(=O)Nc1ccc(C(=O)NCCCn2ccnc2)cc1,6.73 µM (active)
12,CS(=O)(=O)N(CC(=O)N1CCN(c2cccc(Cl)c2)CC1)c1ccccc1,> 76.9 µM
13,CC1CCN(C(=O)Cn2cc(C(=O)c3ccco3)c3ccccc32)CC1,12.7 µM (active)
14,O=C(Cn1c(-c2ccc(Cl)cc2)noc1=O)N1CCN(c2ccccc2F)CC1,> 76.9 µM
15,CCN(CC)CCN1C(=O)C(=O)/C(=C(/O)c2ccc(OC)c(OC)c2)C1c1ccccn1 (centres undefined),> 76.9 µM
16,Cc1ccc(C(=O)CSc2nnc(Cn3nnc4ccccc43)n2C)cc1,> 76.9 µM
17,Cc1cc(C(=O)COC(=O)CCCN2C(=O)c3ccccc3C2=O)c(C)n1C,> 76.9 µM
18,CCC(=O)N(Cc1cc2cc(OC)ccc2[nH]c1=O)c1ccccc1C,> 76.9 µM
19,CCn1nnc(NC(=O)c2cc(Cl)c(OC)c(Cl)c2)n1,> 76.9 µM
20,CC(C)CCNc1nc(N2CCCC2)c2c(c1C#N)CCN(C)C2,12.7 µM (active)

row,Structure (SMILES),Potency
1,O=C(CSc1n[nH]c(-c2cccnc2)n1)Nc1ccnc2ccccc12,> 76.9 µM
2,COc1ccc(CCn2c(-c3ccco3)nc3nc4ccccc4nc32)cc1OC,> 76.9 µM
3,CC(NC(=O)c1cc(-c2ccccc2)on1)c1ccccc1 (centres undefined),> 76.9 µM
4,COc1ccc2nc(NC3=NCN(CC4CCCO4)CN3)nc(C)c2c1 (centres undefined),> 76.9 µM
5,O=C(CSc1nnc(-c2ccccc2)o1)N1CCOCC1,> 76.9 µM
6,CC(=O)Nc1ccc(S(=O)(=O)NCCc2ccccc2)cc1,> 76.9 µM
7,O=C(Cn1nnc(-c2ccccc2)n1)NCc1ccccc1,> 76.9 µM
8,CN1CCN(c2nc3c(c(=O)[nH]c(=O)n3C)n2Cc2cccc3ccccc23)CC1,> 76.9 µM
9,Cc1cc(-n2nc(C)cc2C)n2ncc(-c3ccccc3)c2n1,> 76.9 µM
10,CCN(CC)S(=O)(=O)N1CCC(C(=O)NC(C)CCc2ccccc2)CC1 (centres undefined),> 76.9 µM
11,CCCCC(=O)Nc1ccc(C(=O)NCCCn2ccnc2)cc1,5.11 µM (active)
12,COC(=O)c1ccc(C2NC(=O)NC(C)=C2C(=O)N(C)C)cc1 (centres undefined),> 76.9 µM
13,O=C(NC1CCCCC1)c1ccc2c(=O)n(CC3CCCO3)c(=O)[nH]c2c1 (centres undefined),6.37 µM (active)
14,Cc1ccc(S(=O)(=O)N(C)CC(=O)N2CCc3ccccc32)cc1,> 76.9 µM
15,CCc1nnc(NC(=O)C2CCCN2S(=O)(=O)c2ccccc2)s1 (centres undefined),> 76.9 µM
16,Cc1cccc2cc(C#N)c(N3CCCC3)nc12,> 76.9 µM
17,O=C(O)C1CCCN1S(=O)(=O)c1ccc2c(c1)CCC2 (centres undefined),> 76.9 µM
18,O=C(Nc1ccon1)c1cccc(Cl)c1,> 76.9 µM
19,CCC(=O)Nc1cccc(NC(=O)CSc2nnc(-c3ccc(NS(C)(=O)=O)cc3)n2C)c1,> 76.9 µM
